PubChem BioAssay AID1224853 (National Center for Advancing Translational Sciences (NCATS), 2016)
Records with an inconclusive call do not appear. Activity calls are given as the source filed them. Calls follow the shape of the dose curve; as a rule, active = well fitted inhibition curve with a large enough effect; inconclusive = small, poorly fitted or top-dose-only effect; inactive = no such curve, though single readings can be large or run the other way.

Experiment: Confirmation assay for measurement of the activity of small molecule inhibitors on Zika virus induced Caspase-3 activity in human astrocytoma cells
Settings: SNB-19 ZIKV-induced caspase-3/7, luminescence, 6 h; series mostly up to 46.1 µM
Text: National Center for Advancing Translational Sciences [NCATS] Johns Hopkins University School of Medicine Florida State University Assay Overview: Increase in the Caspase-3 activity indicates an activation of apoptosis cell death pathway caused by Zika virus infection in certain types of neuronal cells including human neural progenitor cells (hNPCs), astrocytes, and astrocytoma cell line (SNB-19). This cell-based caspase-3 activity assay measures the increased caspase-3 activity in the astrocytoma cell line (SNB-19) after a 6-hour Zika virus infection with a luminescence readout. A decrease in the luminescence signal in this assay by small molecule treatment indicates an inhibitory effect of that small molecule on the Zika virus induced caspase-3 activity that may correlate with its effect on reduction of Zika virus caused cell death.
Assay Protocol Summary: The medium for SNB-19 cells is composed of RPMI 1640 (ATCC, Cat.# 30-2001), 10% fetal bovine serum (FBS) (GE healthcare Life Sciences, Cat.# SH30071.03), and 1% Pen/Strep (Gibco, Cat.# 15140-122). A Caspase-Glo 3/7 assay kit (catalog number G8092; Promega, Madison, WI) was used to detect caspase-3 activity induced by Zika virus infection in human cells. The reagent mixture was reconstituted as described in the protocol from the manufacturer. Polystyrene tissue culture treated and PDL coated white plates were obtained from Greiner Bio-One (Monroe, NC). Cells were seeded in 384- or 1536-well assay plates and cultured at 37 C with 5% CO2 for 16 to 20 hours. The typical cell seeding density in the 1536-well plate assay is 250 cells/well in 3ul medium for SNB-19 cells in tissue culture treated plates. Compounds were added to cells and incubated for one hour before addition of ZIKV solution to cells (2 FFU/cell). After incubation at 37 C with 5% CO2 for 6 hours, the reagent mixture of Caspase-Glo 3/7 assay kit was added to each well, followed by incubation at room temperature for 30 minutes. The luminescence intensity of the assay plates was measured using a ViewLux plate reader (PerkinElmer). Data were normalized by using the cell-containing wells without ZIKV as a negative control (0% induction of caspase 3/7 activity) and wells containing ZIKV infected cells (Caspase-3 activity induced) as a positive control (100% induction of caspase 3 activity). The percentage inhibitions of the increased Caspase-3 activity by small molecule inhibitors were then calculated.

Q: Which Potency does the source give for COc1cc2nc(-c3ccc(N4CCN(C)CC4)cc3)nc(NCCN3CCOCC3)c2cc1OC here?
A: inactive

Q: Which Potency does the source give for O=C1C(Cl)=C(NCCN2CCOCC2)C(=O)c2ncccc21 here?
A: 5.48 µM (active)

Q: With OCc1ccc(-c2ccc(-c3ccc(CO)s3)o2)s1 as the compound, how does the Potency read?
A: 0.218 µM (active)

Q: Which Potency does the source give for Nc1ncnc2c1ncn2[C@@H]1O[C@@H](CO)[C@H](O)[C@H]1O here?
A: inactive

Q: With c1ccc(CCNc2nc(-c3ccccc3)cs2)cc1 as the compound, how does the Potency read?
A: 15.5 µM (active)

Q: Which Potency does the source give for COc1cc(NC(C)CCCN)c2ncccc2c1 (stereo not given) here?
A: inactive

Q: With CC(O)=C(C#N)C(=O)Nc1ccc(C(F)(F)F)cc1 as the compound, how does the Potency read?
A: 0.869 µM (active)

Q: With COc1ccc(-c2coc3cc(O)ccc3c2=O)cc1 as the compound, how does the Potency read?
A: 15.5 µM (active)

Q: Which Potency does the source give for CO[C@H]1C(=O)[C@]2(C)[C@@H](OC)C[C@H]3OC[C@@]3(OC(C)=O)[C@H]2[C@H](OC(=O)c2ccccc2)[C@]2(O)C[C@H](OC(=O)[C@H](O)[C@@H](NC(=O)OC(C)(C)C)c3ccccc3)C(C)=C1C2(C)C here?
A: inactive

Q: With O=C(O)c1cccc(-c2noc(-c3ccccc3F)n2)c1 as the compound, how does the Potency read?
A: 3.46 µM (active)

Q: For O=C(/C=C/c1ccc(O)cc1)c1ccc(O)cc1O, which Potency is on record?
A: 2.45 µM (active)

Q: For COCCn1c2c([n+](Cc3cnccn3)c1C)C(=O)c1ccccc1C2=O, which Potency is on record?
A: 4.89 µM (active)

Q: Which Potency does the source give for CC(=O)Oc1ccccc1C(=O)Nc1ncc([N+](=O)[O-])s1 here?
A: 2.24 µM (active)

Q: Which Potency does the source give for CC(C)Oc1ccc2c(=O)c(-c3ccccc3)coc2c1 here?
A: 12.3 µM (active)

Q: For Nc1ccc(-c2ccc3ccccc3n2)cc1, which Potency is on record?
A: 6.9 µM (active)

Q: Which Potency does the source give for CNC1[C@H](O)C(O[C@@H]2C(O)C(O[C@H]3O[C@H]([C@@H](C)NC)CC[C@H]3N)[C@@H](N)C[C@H]2N)OC[C@]1(C)O (stereo not given in full) here?
A: inactive

Q: With O=C(Oc1ccccc1)c1cccc(C(=O)Oc2ccccc2)c1 as the compound, how does the Potency read?
A: 4.47 µM (active)

Q: For O=c1c2ccccc2nc2n1CCc1c-2[nH]c2ccccc12, which Potency is on record?
A: 4.89 µM (active)

Q: For Cc1cc(O)c2ccccc2c1O, which Potency is on record?
A: inactive

Q: With CN(C)c1ccc2cc(C(=O)N[C@@H](CCCN=C(N)CCl)C(=O)NCc3ccccc3)ccc2c1 as the compound, how does the Potency read?
A: inactive

Q: With O=C(Nc1ccc([N+](=O)[O-])cc1Cl)c1cc(Cl)ccc1O as the compound, how does the Potency read?
A: 1.95 µM (active)

Q: For CCCS(=O)c1ccc2nc(NC(=O)OC)[nH]c2c1 (stereo not given), which Potency is on record?
A: 21.8 µM (active)

Q: Which Potency does the source give for O=C(CS)Nc1ccccc1 here?
A: inactive

Q: For Cc1cc(O)c2c(c1)C(=O)c1cc(O)cc(O)c1C2=O, which Potency is on record?
A: 4.89 µM (active)

Q: Which Potency does the source give for Oc1ccc(/C=C/c2cc(O)cc(O)c2)cc1 here?
A: 13.8 µM (active)

Q: With O=C(Nc1ncc([N+](=O)[O-])s1)c1cccs1 as the compound, how does the Potency read?
A: 1.73 µM (active)

Q: Which Potency does the source give for COc1ccc(-c2cc(=S)ss2)cc1 here?
A: 15.5 µM (active)

Q: For COc1ccc(CC2=NN3C([C@@H](CCc4ccccc4)[C@@H](C)O)=NC(C)C3C(=O)N2)cc1OC (stereo not given in full), which Potency is on record?
A: inactive

Q: With Cc1ccc2c(n1)Oc1ccc(C(C)C(=O)OCC(=O)N(C)C)cc1C2 (stereo not given) as the compound, how does the Potency read?
A: 10.9 µM (active)

Q: With CN(C)c1cc(NC(=O)CNC(C)(C)C)c(O)c2c1C[C@@H]1C[C@H]3[C@H](N(C)C)C(=O)C(C(N)=O)=C(O)[C@@]3(O)C(=O)C1=C2O as the compound, how does the Potency read?
A: inactive

Q: With COc1cccc(-c2cc(=O)c3ccccc3o2)c1N as the compound, how does the Potency read?
A: 7.74 µM (active)

Q: For CC(C)c1ccc2oc3nc(N)c(C(=O)O)cc3c(=O)c2c1, which Potency is on record?
A: 1.95 µM (active)

Q: With CN(C)c1ccc(/C=C2\C(=O)Nc3ccccc32)cc1 as the compound, how does the Potency read?
A: 10.9 µM (active)

Q: For O=C(c1ccccc1)c1ccc2n1CCC2C(=O)O (stereo not given), which Potency is on record?
A: 17.3 µM (active)

Q: For CN1CC(=O)N2C(Cc3c([nH]c4ccccc34)[C@H]2c2ccc3c(c2)OCO3)C1=O (stereo not given in full), which Potency is on record?
A: inactive

Q: For CN(C)CCCSc1ccccc1NC(=O)/C=C/c1ccccc1, which Potency is on record?
A: 8.69 µM (active)

Q: Which Potency does the source give for O=C1NC(=O)C(=Cc2ccc(-c3ccc(F)cc3)o2)S1 here?
A: 13.8 µM (active)

Q: For CC=CC[C@@H](C)C(=O)[C@H]1C(=O)N[C@@H](C(C)C)C(=O)N(C)CC(=O)N(C)[C@@H](CC(C)C)C(=O)N[C@@H](C(C)C)C(=O)N(C)[C@@H](CC(C)C)C(=O)N[C@@H](C)C(=O)N[C@H](C)C(=O)N(C)[C@@H](CC(C)C)C(=O)N(C)[C@@H](CC(C)C)C(=O)N(C)[C@@H](C(C)C)C(=O)N1C, which Potency is on record?
A: inactive

Q: For C[C@@H](O[C@H]1OCCN(Cc2n[nH]c(=O)[nH]2)[C@@H]1c1ccc(F)cc1)c1cc(C(F)(F)F)cc(C(F)(F)F)c1, which Potency is on record?
A: inactive

Q: For CCOC1OC(=O)C[C@H]1NC(=O)[C@@H]1CCCN1C(=O)[C@@H](NC(=O)c1ccc(N)c(Cl)c1)C(C)(C)C (stereo not given in full), which Potency is on record?
A: inactive
